molecular target: PUM1 PUF domain R1-RRS (Homo sapiens, UniProt Q14671 828-1176, S863R;Q867S); test: yeast three-hybrid, YBZ-1, SC-Leu-His + 0.5 mM 3-AT, 4 days; conditions: tags: N-Gal4 AD-HA kept; label: inside an RPR1-promoter hybrid RNA with tandem MS2 sites; ssRNA
Procedure, shortened: (§1)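 Repeat regions from input (SC-Leu) and selection (SC-Leu-His + 0.5 mM 3-AT) plates were PCR-amplified and Illumina-sequenced after four days of growth. The cells were strain YBZ-1 with a LexA–MS2 coat fusion and a HIS3 reporter, co-expressing Pumilio-1 PUF domain libraries and matching RNA elements from a centromeric plasmid. The interaction score is the log change in variant frequency from input to selection, taken in log2 with a pseudocount of 1 for absent variants.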

PUM1 PUF domain R1-RRS, sequence (Q14671 828-1176 S863R/Q867S): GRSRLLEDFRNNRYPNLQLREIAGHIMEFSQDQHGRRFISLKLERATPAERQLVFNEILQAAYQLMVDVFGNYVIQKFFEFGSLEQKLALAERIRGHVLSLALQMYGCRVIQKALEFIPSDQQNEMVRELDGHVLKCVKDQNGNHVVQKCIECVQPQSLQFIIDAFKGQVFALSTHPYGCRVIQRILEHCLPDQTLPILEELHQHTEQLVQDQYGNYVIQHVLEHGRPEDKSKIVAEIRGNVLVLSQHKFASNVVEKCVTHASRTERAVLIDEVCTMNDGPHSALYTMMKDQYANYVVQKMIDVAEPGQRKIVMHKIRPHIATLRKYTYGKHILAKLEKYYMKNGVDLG

| Sequence | binding signal |
| --- | --- |
| GGCUAGAACUAGUGGAUCCCCCGGCGCCCGGCGGCUCGAGCCCGGGUAAGUGUAAAUUGUCUGCAUGCCGCCGGGCGCCAUGCCUGCAGGUCGACUCUAGAAAACAUG | 3.16 log2 enrichment (interaction score) |
| GGCUAGAACUAGUGGAUCCCCCGGCGCCCGGCGGCUCGAGCCCGGGUAAGUGUAAAUCGUCUGCAUGCCGCCGGGCGCCAUGCCUGCAGGUCGACUCUAGAAAACAUG | 5.02 log2 enrichment (interaction score) |
| GGCUAGAACUAGUGGAUCCCCCGGCGCCCGGCGGCUCGAGCCCGGGUAAGUGUAAAUGGUCUGCAUGCCGCCGGGCGCCAUGCCUGCAGGUCGACUCUAGAAAACAUG | 2.51 log2 enrichment (interaction score) |

molecular target: PUM1 PUF domain R4-CMV (Homo sapiens, UniProt Q14671 828-1176, N971C;H972M;Q975V); test: as above; conditions: tags: N-Gal4 AD-HA kept; label: inside an RPR1-promoter hybrid RNA with tandem MS2 sites; ssRNA
Procedure, shortened: as §1

PUM1 PUF domain R4-CMV, sequence (Q14671 828-1176 N971C/H972M/Q975V): as the sequence (Q14671 828-1176 S863R/Q867S) above, with R36S, S40Q, N144C, H145M, Q148V counted along it

| Sequence | binding signal |
| --- | --- |
| GGCUAGAACUAGUGGAUCCCCCGGCGCCCGGCGGCUCGAGCCCGGGUAAGUGUAAAUAGUCUGCAUGCCGCCGGGCGCCAUGCCUGCAGGUCGACUCUAGAAAACAUG | 2.52 log2 enrichment (interaction score) |
| GGCUAGAACUAGUGGAUCCCCCGGCGCCCGGCGGCUCGAGCCCGGGUAAGUGUACAUAGUCUGCAUGCCGCCGGGCGCCAUGCCUGCAGGUCGACUCUAGAAAACAUG | 1.08 log2 enrichment (interaction score) |
| GGCUAGAACUAGUGGAUCCCCCGGCGCCCGGCGGCUCGAGCCCGGGUAAGUGUAUAUAGUCUGCAUGCCGCCGGGCGCCAUGCCUGCAGGUCGACUCUAGAAAACAUG | 3.68 log2 enrichment (interaction score) |

Source: publication PMC8384837, “Expanding the binding specificity for RNA recognition by a PUF domain”
